# Assay results published in PubChem BioAssay (NCATS).
# Unmarked numbers belong to inactive results. How the calls were made is not given here.
# Test system: HIV-1 nucleocapsid protein NCp7 (binding to TG oligonucleotide)
# Assay: HIV Nucleocapsid (AID 346);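 further: potency is for inhibitors that block NC binding and lower polarization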
# Settings: HIV-1 NC / fluorescein-TGTGTGTG probe, fluorescence polarization
# How it was run: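 Inhibition of nucleocapsid binding to single-stranded 5'-TGTGTGTG probe (10 nM) was measured by fluorescence polarization after 1 hr at room temperature with 100 nM protein under high-salt, zinc-containing, reducing conditions.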
# Potency means the concentration at half of the fitted maximal effect.
row,SMILES,Potency [µM]
1,COC(=O)N1CCC2(CCCN(Cc3cc(C(F)(F)F)cc(C(F)(F)F)c3)C2)CC1,> 20
2,CN(C)c1ncc2nc(-c3ccccc3)c(=O)n(Cc3cccs3)c2n1,> 20
3,O=c1c(CCc2ccccc2)nc2cncnc2n1Cc1ccccc1,> 20
4,CN1CCN(c2nc(-c3ccc(N(C)C)cc3)nc3ccccc23)CC1,> 20
5,COc1ccccc1CCn1c(=O)c(-c2cccc(Cl)c2)nc2cncnc21,> 20
6,COc1ccccc1CNc1ccnc(-c2ccccc2OC)n1,> 20
7,CC(C)CN1CCCC2(CCN(C(=O)c3ccco3)CC2)C1,> 20
8,CN(C)c1ncc2ncc(=O)n(C[C@H]3CCCO3)c2n1,> 20
9,COc1cccc(Cn2c(=O)c(CCc3ccccc3)nc3cnc(N4CCNCC4)nc32)c1,> 20
10,O=c1c(-c2cccs2)nc2cnc(N3CCOCC3)nc2n1Cc1cccs1,> 4
11,O=S(=O)(c1ccccc1)N1CCC[C@@]2(CCN(C(c3ccccc3)c3ccccc3)C2)C1,> 20
12,COCC(=O)N1CCC[C@@]2(CCN(C(=O)Nc3ccc(OC)cc3)C2)C1,> 20
13,CC(=O)NCCNc1ncnc2ccc(-c3ccccc3C(F)(F)F)cc12,> 20
14,O=c1c(-c2ccc(F)cc2)nc2cncnc2n1-c1ccccc1,> 20
15,CN1CCN(c2ccnc(-c3cccnc3)n2)CC1,> 20
16,Cn1c(=O)c(CCc2ccccc2)nc2cnc(Nc3ccccc3)nc21,> 20
17,O=C(c1cc(C(F)(F)F)cc(C(F)(F)F)c1)N1CCC2(CCCN(c3ccncc3)C2)CC1,> 20
18,COCCNc1nc(-c2ccccc2Cl)nc2ccccc12,> 20
19,O=c1c(-c2ccccc2)nc2cnc(Oc3cccc(Cl)c3)nc2n1C1CC1,> 20
20,CN1CCCC2(CCN(S(=O)(=O)c3ccccc3)CC2)C1,> 20
21,CN1CCN(c2ncc3ncc(=O)n(Cc4cccs4)c3n2)CC1,> 20
22,CN(C)c1ncc2ncc(=O)n(Cc3cccs3)c2n1,> 20
23,COc1cccc(Cn2c(=O)c(-c3cc(F)cc(F)c3)nc3cnc(N4CCN(C)CC4)nc32)c1,> 20
